# High-throughput results from PubChem BioAssay.
# The list is not random: actives were taken first. Their share in the collection is about 2.7%.
# PP1 inh = PP1-alpha (human) inhibition in PP5 counter-screen | actives 0.9% (n = 320,000) | purified PP1alpha, OMFP fluorescence | inhibition, % at 6.7 µM;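 active = inhibition above the mean inhibition of all tested compounds plus 3 SD, computed separately for each screening campaign, cut at about 15% in these data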
# ANO1 activ = activators or potentiators of mouse TMEM16A chloride channel. HEK293 TMEM16A/YFP-H148Q/I152L, iodide quench fluorescence; active compounds read low. actives 0.3% (n = 340,000). B-score at 10 µM;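 active = fluorescence-ratio B-score plate-corrected deviation score at least 3 library SD below zero, with starting fluorescence score within 5 deviations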;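 note: channel opened by trigger with iodide after compound preincubation; score built on the fluorescence ratio of max minus min over baseline; more negative score means more quench and so TMEM16A activation or potentiation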
# Target sequence (Q8BHY3 whole entry, looked up): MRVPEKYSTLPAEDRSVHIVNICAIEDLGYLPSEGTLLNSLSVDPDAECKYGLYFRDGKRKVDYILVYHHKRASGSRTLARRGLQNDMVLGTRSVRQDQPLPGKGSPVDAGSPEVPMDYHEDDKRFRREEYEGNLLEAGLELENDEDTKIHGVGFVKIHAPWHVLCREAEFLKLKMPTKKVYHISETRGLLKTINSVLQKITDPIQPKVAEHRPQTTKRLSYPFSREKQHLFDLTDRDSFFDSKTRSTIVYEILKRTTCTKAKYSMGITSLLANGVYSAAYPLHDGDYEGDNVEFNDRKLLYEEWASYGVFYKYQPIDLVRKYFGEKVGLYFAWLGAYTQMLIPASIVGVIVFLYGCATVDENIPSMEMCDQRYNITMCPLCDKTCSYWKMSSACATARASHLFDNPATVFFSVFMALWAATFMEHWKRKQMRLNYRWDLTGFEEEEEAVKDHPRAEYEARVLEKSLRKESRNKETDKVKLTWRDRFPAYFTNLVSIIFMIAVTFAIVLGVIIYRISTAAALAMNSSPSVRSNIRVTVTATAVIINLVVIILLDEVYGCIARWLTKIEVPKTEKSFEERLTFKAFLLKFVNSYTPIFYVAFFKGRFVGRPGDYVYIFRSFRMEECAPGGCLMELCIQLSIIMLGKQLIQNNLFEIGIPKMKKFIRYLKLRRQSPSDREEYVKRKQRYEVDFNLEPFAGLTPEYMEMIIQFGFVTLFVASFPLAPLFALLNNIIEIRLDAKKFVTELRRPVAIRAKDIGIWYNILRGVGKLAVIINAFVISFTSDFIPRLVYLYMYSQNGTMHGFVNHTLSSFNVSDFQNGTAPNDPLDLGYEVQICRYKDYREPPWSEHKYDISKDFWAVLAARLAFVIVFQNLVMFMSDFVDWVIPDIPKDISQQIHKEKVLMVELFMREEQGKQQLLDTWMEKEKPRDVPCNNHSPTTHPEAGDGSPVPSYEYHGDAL
# PP5 primary = PP5 (human) phosphatase inhibition; AID 1987; purified PP5c, OMFP substrate fluorescence; inhibition, % at 6.7 µM; actives 0.18% (n = 320,000); P53041;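 active = inhibition above the campaign's mean inhibition across all tested compounds plus 3 SD, cut at about 9.5% in these data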
# DNA FID counter = counter-screen for HCV NS3 helicase inhibitors: DNA intercalator displacement. DNA fluorescent intercalator displacement, fluorescence. inhibition, % at 7.9 µM. actives 0.17% (n = 290,000); in the data active = inhibition above about 37%;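 note: higher means more ethidium bromide displaced from hairpin DNA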
# ANO1 block = inhibitors of mouse TMEM16A calcium-activated chloride channel | Q8BHY3 | HEK293 TMEM16A/YFP iodide influx fluorescence, ionomycin | actives 1.2% (n = 310,000) | AID 588511 | normalized B-score (activity score, 25-100; higher = stronger inhibition) at 10 µM;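 active = ratio plate-corrected score three or more library SD toward inhibition, starting fluorescence score within five deviations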;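 note: score derived from kinetic fluorescence span divided by baseline fluorescence per well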
# PREPL inhibitor = inhibits the human prolyl oligopeptidase-like enzyme; Q4J6C6; recombinant PREPL, fluorescence polarization activity-based probe; inhibition, % at 5.96 µM; actives 0.68% (n = 320,000); in the data active = inhibition above about 43%
# PP1 confirm = confirmation of human PP1 phosphatase inhibitors; shares compounds with PP1 inh; purified PP1alpha, OMFP substrate fluorescence; inhibition, % at 6.7 µM; actives 52% (n = 1,900); AID 2358;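 active = mean PP1 inhibition above a set limit taken from the earlier primary screen, cut at about 15% in these data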
# PP5 inh counter = counter-screen for PP1 inhibitors: human PP5 phosphatase inhibition; inhibition, % at 6.7 µM; actives 4% (n = 1,900); purified PP5c, OMFP fluorescence; shares compounds with PP1 inh;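 active = mean PP5 inhibition over triplicate wells above about 9.5% taken from the earlier PP1 screen, limit read from the data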
# Numbers stand for hits; i = inactive; nt = no result given.
SMILES,PP1 inh,ANO1 activ,PP5 primary,DNA FID counter,ANO1 block,PREPL inhibitor,PP1 confirm,PP5 inh counter
Cc1ccc(OCCC(=O)OCC(=O)Nc2ccc3c(c2)OCO3)cc1,i,i,i,nt,i,i,nt,nt
CCc1c(C2(O)CCCCC2)[nH]c2cnccc12,i,i,i,nt,nt,i,nt,nt
Cc1nnc(NC(=O)c2ccc(S(=O)(=O)N(C)Cc3ccccc3)cc2)o1,38,i,i,i,i,i,30,i
Cc1ccc(S(=O)(=O)N2CCOCC2)cc1C(=O)Nc1ccc(S(=O)(=O)Nc2nccs2)cc1,30,i,i,i,i,i,i,i
CC(=O)Nc1nc(-c2cccs2)cs1,i,i,i,i,i,i,nt,nt
Cc1ccc(S(=O)(=O)c2cc3c(=O)n4ccccc4nc3n(Cc3ccco3)c2=N)cc1,21,i,i,i,i,i,i,i
CCCn1c(=O)c(C(=O)Nc2ncccc2C)c(O)c2ccccc21,24,i,i,i,i,i,21,i
CCSc1nnc(NC(=O)c2c(-c3ccccc3Cl)noc2C)s1,i,i,i,i,i,i,nt,nt
Cc1ccc(OCC(=O)Nc2sc3c(c2C#N)CC(C)(C)NC3(C)C)cc1,i,i,i,i,i,i,nt,nt
Cc1ccc(Nc2c(-c3ccc(N4CCOCC4)cc3)nc3cnccn23)cc1,63,i,i,i,i,i,i,i
O=C(c1cccc(Cl)c1)N1CCC(=O)N(C(COCc2cccc(Cl)c2)Cc2ccccc2)CC1 (stereo not drawn),i,i,i,i,i,i,nt,nt
CCc1noc(C)c1C(=O)Nc1ccccc1C(C)(C)C,i,i,i,i,i,i,nt,nt
CC(O)(Cc1ccccn1)Cc1ccccn1,nt,i,nt,nt,nt,nt,nt,nt
CC(C)(C)c1cc(Br)ccc1OCC(=O)Nc1ncn[nH]1,23,i,i,i,i,i,20,i
CNC[C@H](Cc1ccccc1)NC[C@@H](Cc1cccc2ccccc12)NCCc1ccc(C)cc1,20,i,i,37,100,i,i,i
COc1cc(/C=C2\C(=N)N3N=C(C)SC3=NC2=O)cc(OC)c1OCCOc1ccccc1C,i,i,i,i,i,i,nt,nt
CCCC(Oc1ccc(Br)cc1)c1nc2c3cc(OC)c(OC)cc3nc(=S)n2[nH]1 (stereo not drawn),i,i,i,i,i,i,nt,nt
COc1ccc(C(=O)N[C@H](C(=O)NCCc2ccc3c(c2)OCCO3)C(C)C)cc1,nt,i,nt,nt,nt,i,nt,nt
CC(=O)Nc1cc2c3c(cccc3c1)-c1ccccc1-2,nt,i,nt,nt,nt,nt,nt,nt
C/C(CC(=O)Nc1ccc(OCc2ccccc2)cc1)=N\NC(=O)C(=O)Nc1cccc(C)c1,18,i,i,i,i,i,i,i
Cc1cccc(NC(=O)Cn2c(C)c(C#N)c3ccccc32)c1C,21,i,i,i,i,i,19,i
CCn1c(N2CCN(C(=S)Nc3ccc(OC)cc3)CC2)nc2ccccc21,i,i,i,i,i,i,nt,nt
CC(C)(C)NC(=O)CN(c1cccc([N+](=O)[O-])c1)S(=O)(=O)c1ccccc1,i,i,i,i,i,i,nt,nt
O=C(O)[C@@H](c1ccccc1)N1Cc2ccccc2C1=O,24,i,i,i,i,i,35,i
CCn1cc(C(=O)NCc2ccco2)c(=O)c2cc(S(=O)(=O)N3CCCCCC3)ccc21,i,i,i,i,i,i,nt,nt
SMILES,PP1 inh,ANO1 activ,PP5 primary,DNA FID counter,ANO1 block,PREPL inhibitor,PP1 confirm,PP5 inh counter
CC(=O)Cc1nsc(NC(=O)c2ccc(-c3cccc(Cl)c3)o2)n1,29,i,i,i,i,i,i,i
O=C(O)CCCCCn1c(SCC(=O)c2ccc(O)c(O)c2)nc2ccsc2c1=O,i,i,i,i,i,i,nt,nt
COC(=O)c1ccc(CSc2nc3scc(-c4cccs4)c3c(=O)[nH]2)o1,22,i,i,i,i,i,i,i
COC(=O)c1sc(NC(=O)COc2cccnc2[N+](=O)[O-])c(C(=O)OC)c1C,27,i,i,nt,nt,i,i,i
COc1ccccc1NC(c1cccnc1)c1ccc2cccnc2c1O (stereo not drawn),18,i,i,i,i,i,19,i
C/C(=N\NC(=O)CCC(=O)Nc1ccc(C)c(C)c1)C1CC1,nt,i,nt,i,i,nt,nt,nt
Cc1ccc(NC(=O)CS(=O)CC(=O)N(CC(=O)NC(C)(C)C)c2cccc(C)c2C)cc1 (stereo not drawn),i,i,i,i,i,i,nt,nt
O=C(c1cc(COc2cccc(C(F)(F)F)c2)on1)N1C[C@H]2CC[C@H]1C2,i,i,i,i,i,i,nt,nt
COc1ccc(C(=O)CSc2nc(N)nc(SC)c2C#N)cc1,27,i,i,i,i,i,28,i
CCn1cc(C(=O)O)c(=O)c2cc(F)c(N3CCN(S(=O)(=O)c4ccc(NC(C)=O)cc4)CC3)cc21,42,i,i,i,i,i,32,i
CN(C(=O)Nc1cnccc1C(F)(F)F)C1CCCCC1,i,i,i,i,i,i,nt,nt
CC(=O)Oc1ccc2c(=O)c(Oc3ccccc3[N+](=O)[O-])coc2c1,56,i,i,i,i,i,i,i
Cc1nn(CC(=O)Nc2ccc3c(c2)nc2n3CCN(C3CCCCC3)C2)c(=O)c2ccccc12,20,i,i,i,i,i,i,i
O=C1CC(=C(c2ccccc2)c2ccccc2)C(=O)N1CCCCN1CCN(c2cccc(Cl)c2)CC1,25,i,i,i,i,i,i,i
O=C(CSc1cccc2cccnc12)Nc1cc(C(=O)O)cc(C(=O)O)c1,i,i,i,i,i,i,nt,nt
COc1cc(/C=C/C(=O)O)ccc1OS(=O)(=O)c1c(C)cc(C)cc1C,i,i,i,nt,nt,i,nt,nt
CN(C)c1ccc(C(=O)Nc2nnc(C3=COCCO3)o2)cc1,i,i,i,i,i,i,nt,nt
COc1ccc(/C=N/Nc2cc(C)nc(-n3nc(C)cc3C)n2)cc1,39,i,i,i,i,i,50,i
Cn1c(=O)c(C(=O)CN2CCc3ccccc32)c(N)n(Cc2ccccc2)c1=O,22,i,i,i,i,i,i,i
CC(C)(C)c1ccc(-c2nn(CCC#N)cc2/C=N/O)cc1,32,i,i,i,i,i,i,i
